Screening data (PubChem BioAssay)
The list is not random: actives were taken first. Their share in the collection is about 3.7%.
BH1578 lux ind = induces V. cholerae light production without autoinducers; V. cholerae BH1578 lux reporter, luminescence, 6 h; activation, % at 18.7 µM; 350,000 compounds, 0.16% hits; in the data active means activation mostly above about 9.7%, no sharp cut-off; inconclusive means no clear call, values can overlap the other calls; inactive means mostly below about 3.7%
Bead autofluor = counter-screen for toxin protease inhibitors: compound fluorescence | AID 624483 | compound autofluorescence counterscreen, microsphere flow cytometry; hits give high values | 360,000 compounds, 3.1% hits | fluorescence intensity (no concentration beside the values); in the data active means fluorescence intensity above about 16000; inconclusive means no clear call, values can overlap the other calls
BJeLR viability = BJeLR cell viability loss. BJeLR (HRASV12) viability, CellTiter-Glo ATP luminescence, 48 h. inhibition, % (concentration not given with the values). 300,000 compounds, 0.17% hits. AID 1554; in the data active means inhibition above about 50%; inconclusive means no clear call, values can overlap the other calls
Anthrax LF inh2 = anthrax lethal factor protease inhibition | 360,000 compounds, 0.12% hits | multiplex microsphere protease cleavage assay, LF | inhibition, % at 10 µM | AID 588501 | P15917; further: plate controls were buffer without enzyme for full effect and enzyme alone for no effect
Target sequence (P15917 whole entry, looked up): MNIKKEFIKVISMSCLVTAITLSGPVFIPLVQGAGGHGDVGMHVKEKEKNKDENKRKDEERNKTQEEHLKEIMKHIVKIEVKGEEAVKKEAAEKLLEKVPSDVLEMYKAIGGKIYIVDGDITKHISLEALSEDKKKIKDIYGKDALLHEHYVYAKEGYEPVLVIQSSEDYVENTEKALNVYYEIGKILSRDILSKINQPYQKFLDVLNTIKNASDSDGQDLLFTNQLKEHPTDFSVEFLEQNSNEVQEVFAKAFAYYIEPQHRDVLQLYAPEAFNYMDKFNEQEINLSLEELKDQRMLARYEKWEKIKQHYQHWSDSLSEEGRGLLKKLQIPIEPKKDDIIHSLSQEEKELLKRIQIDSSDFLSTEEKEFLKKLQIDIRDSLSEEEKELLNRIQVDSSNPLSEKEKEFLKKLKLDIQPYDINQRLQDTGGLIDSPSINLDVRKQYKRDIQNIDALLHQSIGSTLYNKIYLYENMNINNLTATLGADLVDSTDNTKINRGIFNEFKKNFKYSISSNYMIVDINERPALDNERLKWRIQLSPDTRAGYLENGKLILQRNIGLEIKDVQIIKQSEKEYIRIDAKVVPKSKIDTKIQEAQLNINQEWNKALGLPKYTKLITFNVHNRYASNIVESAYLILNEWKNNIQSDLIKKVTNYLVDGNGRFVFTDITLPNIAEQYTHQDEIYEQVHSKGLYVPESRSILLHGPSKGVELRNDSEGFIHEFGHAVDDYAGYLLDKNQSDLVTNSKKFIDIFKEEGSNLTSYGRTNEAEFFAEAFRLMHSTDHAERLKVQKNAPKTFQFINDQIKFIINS
BoNT-A LC inh2 = BoNT A light chain protease inhibition. multiplex microsphere protease substrate cleavage, flow cytometry. inhibition, % at 10 µM. 360,000 compounds, 0.17% hits; further: plate controls were buffer without enzyme for full effect and enzyme alone for no effect
BoNT F protease = blocks Botulinum neurotoxin F light chain protease; Multiplex microsphere protease cleavage assay, flow cytometry; inhibition, % at 10 µM; 360,000 compounds, 0.22% hits; in the data active means inhibition above about 35%, passing the limit was not always enough; inconclusive means no clear call, values can overlap the other calls; further: plate controls were buffer without enzyme for full effect and enzyme alone for no effect
An asterisk follows results filed as active. Unless noted, no stated cut-off is given here; in the data, active means inhibition above about 30%; inconclusive means no clear call, values can overlap the other calls; inactive means below that.

Screening COc1ccccc1CN(CC(=O)NCc1ccco1)C(=O)CNS(=O)(=O)c1ccc(C)cc1 returned BH1578 lux ind -1, Bead autofluor 3636, BJeLR viability -4, Anthrax LF inh2 -6, BoNT-A LC inh2 -1 and BoNT F protease -25.
O=C(NCc1ccc2c(c1)OCO2)c1ccc(Br)cc1 was read as BH1578 lux ind inactive, Bead autofluor 4289, BJeLR viability -12, Anthrax LF inh2 -7, BoNT-A LC inh2 1 and BoNT F protease inconclusive.
Screening COc1ccc(N2CCN(S(=O)(=O)c3cccc(C(F)(F)F)c3)CC2)cc1 returned BH1578 lux ind inactive, Bead autofluor 20076*, BJeLR viability -1, Anthrax LF inh2 -11, BoNT-A LC inh2 1 and BoNT F protease -4.
`Cn1c(O)c(C=NC2CCN(Cc3ccccc3)CC2)c(=O)[nH]c1=O` gave BH1578 lux ind -1, Bead autofluor 3960, BJeLR viability -1, Anthrax LF inh2 -8, BoNT-A LC inh2 inconclusive and BoNT F protease inconclusive.
`CC1CCN(C(=O)CSc2nnc(CN3CCOCC3)n2-c2ccccc2)CC1` gave BH1578 lux ind 0, Bead autofluor 21833*, Anthrax LF inh2 0, BoNT-A LC inh2 -3 and BoNT F protease -4.
CC1CC(C)CN(C(=O)Cn2c(=O)n(CCCCC(=O)NCc3ccco3)c(=O)c3ccccc32)C1 (configuration not stated) was read as BH1578 lux ind inactive, Bead autofluor 2530, BJeLR viability 2, Anthrax LF inh2 -2, BoNT-A LC inh2 0 and BoNT F protease -9.
For Cc1nn(Cc2c(F)c(F)c(F)c(F)c2F)c(C)c1NC(=O)c1ccc(COc2ccccc2Cl)o1 the results were BH1578 lux ind 1, Bead autofluor 19196*, BJeLR viability -11, Anthrax LF inh2 0, BoNT-A LC inh2 15 and BoNT F protease 15.
C=CCn1c(SCC(=O)N2CCCC2)nc2scc(-c3cccs3)c2c1=O was read as BH1578 lux ind inactive, Bead autofluor 21895*, BJeLR viability 3, Anthrax LF inh2 -1, BoNT-A LC inh2 -5 and BoNT F protease -5.
`COc1cccc(C(=O)Nc2c(F)c(F)c(F)c(F)c2F)c1` gave BH1578 lux ind inactive, Bead autofluor 20193*, BJeLR viability -15, Anthrax LF inh2 1, BoNT-A LC inh2 -2 and BoNT F protease -5.
`CC1(C(=O)NCC(F)(F)F)CCN1C(=O)Cc1ccc(-c2ccccc2)cc1` (configuration not stated) gave BH1578 lux ind inactive, Bead autofluor 3318, Anthrax LF inh2 -7, BoNT-A LC inh2 0 and BoNT F protease -4.
`CCCC1=C(C(=O)OCC)C(c2cc(Cl)cc(OC)c2OCc2ccccc2)NC(=O)N1` (configuration not stated) gave BH1578 lux ind 0, Bead autofluor 21474*, BJeLR viability -5, Anthrax LF inh2 0, BoNT-A LC inh2 2 and BoNT F protease 2.
Cc1ccccc1NC(=O)C1CCN(c2cnccn2)CC1 was read as BH1578 lux ind -7, Bead autofluor 21599*, BJeLR viability -2, Anthrax LF inh2 -3, BoNT-A LC inh2 -2 and BoNT F protease -5.
O=C(O)c1ccc(Cl)c(NC(=O)C2CCCN2S(=O)(=O)c2cccc3nsnc23)c1 (configuration not stated) was read as BH1578 lux ind inactive, Bead autofluor 20420*, BJeLR viability 7, Anthrax LF inh2 -3, BoNT-A LC inh2 0 and BoNT F protease 0.
For O=C1CCN(Cc2ccccc2)C(=O)N1 the results were BH1578 lux ind inactive, Bead autofluor 4182, Anthrax LF inh2 -4, BoNT-A LC inh2 0 and BoNT F protease 2.
CCC(=O)NCc1c(Cl)cccc1-n1cccc1 was read as BH1578 lux ind inactive, Bead autofluor 19934*, BJeLR viability -12, Anthrax LF inh2 -11, BoNT-A LC inh2 6 and BoNT F protease 10.
`Cc1ccc([C@H]2C[C@@H](O)[C@H](n3cc(COC(=O)c4ccccc4)nn3)CN2C(=O)c2cccs2)cc1` gave BH1578 lux ind 2, Bead autofluor 3414, Anthrax LF inh2 1, BoNT-A LC inh2 0 and BoNT F protease 4.
For Cc1oc2ccc(OC(=O)N3CCOCC3)cc2c1C(=O)OC(C)C the results were BH1578 lux ind inactive, Bead autofluor 23451*, BJeLR viability 4, Anthrax LF inh2 -5, BoNT-A LC inh2 -2 and BoNT F protease -5.
`CCN(CC)C(=O)COc1ccc(S(=O)(=O)N2CCOCC2)cc1` gave BH1578 lux ind 0, Bead autofluor 16440*, BJeLR viability 1, Anthrax LF inh2 0, BoNT-A LC inh2 0 and BoNT F protease 3.
